Assay outcomes: PubChem BioAssay, University of Kansas High Throughput Screening Laboratory
Compounds with a hit are over-represented: about 3.5% of the library has one in this group of screens.
mHTT-CaM PPI inh: mHTT-calmodulin interaction abrogation; P42858; AlphaScreen His-mHTT/GST-CaM binding, luminescence; inhibition, % at 15 µM; 190,000 tested, 3.6% active; AID 1671202
Pf apPOL block: Pf-apPOL DNA polymerase inhibition; AID 1794808; inhibition, % at 10 µM; 210,000 tested, 0.25% active; Recombinant Pf-apPOL, molecular beacon fluorescence, 1.5 h
Numbers stand for hits; 0 = inactive; - = no result given. No stated cut-off is given here; in the data, active means inhibition above about 50%; inactive means the rest.

SMILES	mHTT-CaM PPI inh	Pf apPOL block
Cc1ccc(C)c(-c2csc(=Nc3ccccc3)n2CCCO)c1	100	0
NS(=O)(=O)c1cc(C(=O)N2CCc3ccccc32)c(Cl)cc1Cl	60	0
CCOc1ccc(S(=O)(=O)N2CCCC2C(=O)NCc2csc(C)n2)cc1 (stereo not drawn)	0	0
Cc1ccc(/C=C2\CS/C(=C\c3ccc(C)o3)C2=O)o1	100	0
COc1ccc(NC(=O)CN(c2ccc(Cl)cc2)S(=O)(=O)c2ccccc2)cc1OC	76	0
Cc1cc(=O)oc(C)c1C(=O)NCc1cccs1	0	0
O=C(NCCNc1ccc(Nc2ccccn2)nn1)Nc1ccc(F)c(Cl)c1	100	0
O=C(NC1CCCC1)c1ccc2ncc3c(=O)n(-c4ccc(F)cc4)[nH]c3c2c1	0	0
N#Cc1ccc(Oc2ccc(N)cc2)cc1	0	0
O=C(Nc1cc(-c2ccccc2)nn1CCO)c1ccccc1C(F)(F)F	0	0
COc1ccc(-c2nc3cc(C)ccc3o2)cc1N	0	0
CCc1c(N2CCCCC2)nc2n(c1=O)CCCS2	0	0
CC1(NC(=O)Nc2ccc([N+](=O)[O-])cc2)CCS(=O)(=O)C1 (stereo not drawn)	0	0
COc1cc(CNc2ccc3[nH]ncc3c2)c([N+](=O)[O-])cc1OC	58.1	0
Cc1ccc(C2=NC3(CCN(Cc4ccc(F)cc4)CC3)NC2=O)cc1	0	0
COC(=O)c1ccc(Oc2c(C)oc3cc(OCC(=O)c4ccc(OC)cc4)ccc3c2=O)cc1	0	0
COc1cccc(-c2nc(C3CCN(C(=O)c4ccc(Cl)cc4)CC3)no2)c1	62	0
O=C(COc1ccccc1)N1CCC(Cc2nnc(-c3ccccc3)o2)CC1	0	0
Cc1ccnc(Nc2nc(CC(=O)Nc3nnc(C)s3)cs2)c1	56	0
Cc1nn(C2CCS(=O)(=O)C2)c(C)c1N1CCN(C(=O)C(C)Oc2ccccc2)CC1 (stereo not drawn)	0	0
COc1ccc(Cl)cc1N(CC(=O)Nc1cccc([N+](=O)[O-])c1)S(C)(=O)=O	0	0
COc1ccccc1C(=O)N1CCc2c(c(-c3nc(-c4ccccc4F)no3)nn2C)C1	0	0
O=C(Nc1cnc(N2CCCCC2)nc1)C1CCCC1	0	0
Cc1nc(SCc2ccccc2)[nH]c(=O)c1CC(=O)O	0	0
O=S(=O)(Nc1nccs1)c1ccc(N=Cc2ccccc2O)cc1	0	0
SMILES	mHTT-CaM PPI inh	Pf apPOL block
COc1ccc(/C=C(\NC(=O)c2ccco2)C(=O)Nc2ccc(Cl)cc2)cc1	0	0
COc1ccc(NC(=O)CN2CCN(C3c4ccccc4-c4ccccc43)CC2)cc1	55.0	0
C[C@H]1COc2cccc(N3CCN(Cc4ccccc4F)CC3)c2S(=O)(=O)N1	0	0
Cc1nc2ncccn2c1-c1csc(N)n1	0	-
CS(=O)(=O)N(CC(=O)Nc1ccc(F)c(Cl)c1)c1ccccc1F	0	0
Cc1ccnc(Nc2nc(C)c(C(=O)N3CCC(C)CC3)s2)c1	0	0
CCOc1ccc(NC(=O)C2CCN(c3cn[nH]c(=O)c3)CC2)cc1	0	0
CN1CCCc2cc(CCNC(=O)C(=O)NCc3cccs3)ccc21	0	0
Cc1cccc(NC(=O)Cc2nc(-c3ccccn3)n[nH]2)c1	99	0
Cc1cccc(NC(=O)COc2ccc(Cl)c(C)c2)n1	0	0
CCN(CC)C(=O)CN(c1cc(C)ccc1C)S(=O)(=O)c1ccccc1	0	0
CN(C)C(C)(C)C#CC(O)(c1ccccc1)c1ccccc1	0	0
CSc1nnc2c(n1)OC(c1ccc(Cl)cc1)N(C(C)=O)c1ccccc1-2 (stereo not drawn)	54	0
Cc1ccc(NC(=O)C2CCN(C(=O)c3cccc(Cl)c3)CC2)cc1	0	0
O=C(Nc1ccc(C(F)(F)F)cc1)O[C@@H]1C[C@H]2C[C@@H]1[C@H]1CCCCN1C2	73	0
Cc1ccccc1CN1C(=O)/C(=C/C(=O)NCCc2ccccc2)Sc2ccccc21	51	0
COc1cc(S(=O)(=O)NCC2CCCO2)c(C)cc1Br (stereo not drawn)	0	0
CCN(CCCNC(=O)c1cn(CCOC)c(=O)c2c1c1ccccc1n2C)Cc1ccccc1	0	0
CCOCCCNC(=O)C1(C)CCC(=O)N1CCc1ccc(C)cc1 (stereo not drawn)	0	0
Cc1cccc(-n2nc3c(c2NC(=O)C2CCCC2)CSC3)c1C	0	0
CCN1CCCc2cc(CCNC(=O)Nc3ccc(OC)c(OC)c3)ccc21	86	0
COc1cc(C2NC(C(=O)O)CS2)cc(Cl)c1O (stereo not drawn)	0	0
Cc1ccccc1OCC(=O)N1CCN(c2nc(CN3CCCCC3)cs2)CC1	0	0
CCN1c2cc(C)ccc2-n2cccc2C12CCN(C(=O)NCC(=O)OC)CC2	75.6	0
CSc1ccc(N2CC(c3nnc(NC(=O)c4cccc(F)c4)o3)CC2=O)cc1 (stereo not drawn)	62.4	0
SMILES	mHTT-CaM PPI inh	Pf apPOL block
C=CCc1ccccc1OCC(O)CN1CCCCC1 (stereo not drawn)	0	0
Cc1cc(C)nc(NC(=O)CC(c2ccccc2)c2ccccc2)n1	0	0
CCN1CCn2cc(S(=O)(=O)N3CCCc4ccccc43)cc2C1=O	0	0
COc1cccc(NC(=O)N2CCCC2c2ccc(Cl)cc2)c1 (stereo not drawn)	0	0
O=C(NCc1cccs1)c1c(F)c(F)c(F)c(F)c1F	0	0
CN(C)c1ccc(C(=O)N2CCc3cn(C)c4cccc(c34)C2)cc1	0	0
N#CC1=C(S)N[C@H](c2cccnc2)[C@@](C#N)(C(N)=S)[C@H]1c1cccnc1	0	-
CCN(CC)S(=O)(=O)c1ccc(-c2csc(=Nc3cccc(C)c3)n2CCCO)cc1	64	0
Cc1ccsc1C(=O)Nc1cnc(-c2cccc(Cl)c2)nc1	0	0
Cc1ccc(C(NC(=O)c2ccccc2)c2ccc3cccnc3c2O)cc1 (stereo not drawn)	100	0
COc1ccc(CN2C(=O)CC(C(=O)O)SC2=Nc2ccc(Cl)cc2)cc1 (stereo not drawn)	0	52
COc1ccc(-c2csc(Nc3ccc(NC(C)=O)cc3)n2)cc1OC	0	0
COCCC(=O)N1CCC(n2c(-c3ccc(F)cc3)nc3cccnc32)C1 (stereo not drawn)	0	0
CCN(CC)C(=O)CC(c1ccc(N(C)C)cc1)c1c(OC)cc(OC)c2c(-c3ccccc3)cc(=O)oc12 (stereo not drawn)	0	0
Cc1ccc(C(=O)Nc2c3c(nn2-c2ccccc2C)CSC3)cc1C	62	0
CCn1c(N2CCC(C(=O)NCc3cccs3)CC2)cc(=O)n(C)c1=O	62.5	0
CCC(CC)C(=O)N1CCCC(COc2ccc(C(=O)N3CCOCC3)cc2)C1 (stereo not drawn)	0	0
O=C(N1CCN(C2CCCCC2)CC1)C1(S(=O)(=O)c2ccc(Cl)cc2)CC1	0	0
Cc1cccc(N2C(N)=C(C#N)C(c3cc(Br)cs3)C3=C2CCCC3=O)c1 (stereo not drawn)	51	80
O=C(c1cccc(Br)c1)N1CCCCC1	0	0
Cc1noc(C)c1S(=O)(=O)N1CC2CC1CC2NC(=O)c1ccccc1 (stereo not drawn)	0	0
CCc1cccc2c1NC(c1ccc(OC)c([N+](=O)[O-])c1)C1CC=CC21 (stereo not drawn)	59	0
COc1ccc2cc3cc(C(=O)N(C)c4cc(C)ccc4OC)sc3nc2c1	0	0
